Results taken from PubChem BioAssay (NCATS).
Results filed as inconclusive are left out. Calls of active or inactive are those of the source. Unless noted, the call rests on the fitted dose curve; in most records, active means well fitted curve in the direction sought with a large enough effect; inconclusive means small, poorly fitted or top-dose-only effect, or another doubt; inactive means no such curve, though single readings can be large; an effect the other way counts as inactive or inconclusive.

Tests used:
[1] = qHTS assay for measurement of the activity of small molecule inhibitors on Zika virus induced Caspase-3 activity in human iPSC derived neural progenitor cells (hNPCs) (AID 1224857); further: nearly all actives have a fitted effect of over 65% in size; further: potency means the concentration at half of the fitted maximal effect
How it was run: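 Zika virus (2 FFU/cell) infection of human iPSC-derived NPCs, 6 h, following 1 h compound preincubation. Read-out: Caspase-Glo 3/7 luminescence.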

[2] = qHTS assay for measurement of the activity of small molecule inhibitors on Zika virus induced Caspase-3 activity in human astrocytoma cells (AID 1224859)
How it was run: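 Caspase activation in ZIKV-infected SNB-19 cells (2 FFU/cell, 6 h) measured by Caspase-Glo 3/7 luminescence after 30 min RT; compound pre-incubated 1 h; normalised to uninfected and infected controls.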

[3] = biological target: Atrial natriuretic peptide receptor 1 (Homo sapiens) (UniProt P16066); assay: Natriuretic polypeptide receptor (hNpr1) antagonism - Pilot screen (AID 1347049; calls by dose curve;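 further: agonist-evoked cGMP luminescence read 20 min after hNppA addition; series mostly up to about 58 µM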)
How it was run: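 HEK293 cells co-expressing hNpr1 and the GloSensor pGS-40F cGMP luciferase sensor were preloaded with 2% GloSensor reagent for 2 h. Compounds were added for 30 min at room temperature, then cells were stimulated with 0.1 nM hNppA for 20 min before luminescence readout.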

[4] = biological target: Atrial natriuretic peptide receptor 2 (Homo sapiens) (UniProt P20594); assay: Natriuretic polypeptide receptor (hNpr2) antagonism - Pilot subtype selectivity assay (AID 1347050; calls by dose curve)
How it was run: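 cGMP-sensor HEK293/hNpr2 cells; 2% GloSensor reagent 2 h RT; compounds 30 min; baseline luminescence read; 1 nM hNppC agonist 20 min RT; final luminescence read by CCD camera. Antagonism = reduced post-agonist signal.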

[5] = NS1 protein of Zika virus - qHTS assay to identify small molecule inhibitors in human HEK 293 cells (AID 1347053); further: nearly all actives have a fitted effect of over 55% in size; further: potency means the concentration at half of the fitted maximal effect
How it was run: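 HEK 293; 20 h pre-culture, 37 C/5% CO2; cpd 1 h pre-infection; ZIKV MR766, MOI = 0.5, 24 h, 37 C; TR-FRET NS1 readout (two anti-NS1 Abs); norm. to no-virus vs infected.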

[6] = biological target: Parathyroid hormone/parathyroid hormone-related peptide receptor (Homo sapiens) (UniProt Q03431); assay: qHTS for PTHR1 Agonists: Optimization Screen against the NCGC LOPAC library (AID 1347079);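 further: GloSensor cAMP luminescence in HEK-293 GP2 cells expressing human PTHR1 with IBMX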
How it was run: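 Agonist readout: GloSensor cAMP luminescence, read after 15 min at room temperature. HEK-293-derived GP2 line carries PTHR1; compounds tested as a titration for 1 hr at 37C in presence of IBMX. M-PTH (1-15) served as control.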

[7] = biological target: T1, Tyrosine-protein phosphatase non-receptor type substrate 1 (Homo sapiens) + Leukocyte surface antigen CD47 (Homo sapiens) (UniProt P78324+Q08722); assay: CD47-SIRPalpha protein protein interaction - LANCE assay qHTS validation (AID 1347057; active means well fitted curve in the direction sought with a large enough effect in the signal ratio, with a control signal flat, not every such curve was filed as active; the % refers to the signal ratio; further: series mostly up to about 38 µM)
How it was run: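 First, His-tagged CD47 and Eu-labelled anti-His antibody met the compound for 30 min; next, site-specifically biotinylated SIRPalpha was added for 30 min; finally streptavidin-APC was added before reading the TR-FRET ratio.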

[8] = biological target: T1, Tyrosine-protein phosphatase non-receptor type substrate 1 (Homo sapiens) + Leukocyte surface antigen CD47 (Homo sapiens); assay: CD47-SIRPalpha protein protein interaction - HTRF assay qHTS validation (AID 1347058; active means well fitted curve in the direction sought with a large enough effect in the signal ratio, not every such curve was filed as active; the % refers to the signal ratio; further: series mostly up to about 38 µM)
How it was run: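 TR-FRET read (Ch1/Ch2 ratio) of soluble extracellular CD47 and Avi-biotinylated SIRPalpha domains in PBS pH 7.4 with 0.05% IGEPAL; 7-point compound titration. Sequential 30 min room-temperature steps; non-biotinylated SIRPalpha as control inhibitor.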

[9] = biological target: T1, Tyrosine-protein phosphatase non-receptor type substrate 1 (Homo sapiens) + Leukocyte surface antigen CD47 (Homo sapiens); assay: CD47-SIRPalpha protein protein interaction - Alpha assay qHTS validation (AID 1347059);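 further: bead proximity luminescence from CD47 binding SIRPalpha after compound preincubation with SIRPalpha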
How it was run: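 Soluble extracellular domains: Avi-tag biotinylated SIRPalpha (25 nM) preincubated 30 min RT with compound, then 6His-CD47 (12.5 nM) 30 min; Ni-NTA acceptor and streptavidin donor beads (10 ug/mL) 30 min, AlphaScreen read. PBS pH 7.4, 0.05% IGEPAL.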

[10] = Natriuretic polypeptide receptor (hNpr1) antagonism - Pilot counterscreen GloSensor control cell line (AID 1347045; calls by dose curve; further: potency means the concentration at half of the fitted maximal effect)
How it was run: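 Luminescence was read before and 20 min after adding 50 uM SNP, which stimulates soluble guanylyl cyclase. The HEK293 cells expressing the GloSensor cGMP sensor had been preloaded with 2% reagent for 2 h and treated with compound.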

[11] = qHTS assay to identify small molecule inhibitors of chordoma cells - UCH-1 (AID 1259355); further: nearly all actives have a fitted effect of over 55% in size
How it was run: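 Luminescent ATP read-out (CellTiter-Glo, 30min at room temperature) measured viability of UCH-1 cells exposed for 48hr to test drugs at 15 concentrations, co-dosed with a five-agent combination of auranofin, camptothecin, doxorubicin, rubitecan and topotecan.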

[12] = qHTS assay to identify small molecule inhibitors of chordoma cells - UCH-2 (AID 1259356); further: series mostly up to about 46 µM
[13] = P-glycoprotein substrates identified in KB-8-5-11 adenocarcinoma cell line, qHTS therapeutic library screen (AID 1346987); further: nearly all actives have a fitted effect of over 65% in size
How it was run: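 Steps: plate 500 KB-8-5-11 cells/well in DMEM + 10% FCS (colchicine removed); pin compounds in dose-response; incubate 72 h, 37 degree C, 5% CO2; add CellTiter-Glo, 5 min; read luminescence.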

[14] = qHTS of pediatric cancer cell lines to identify multiple opportunities for drug repurposing: Primary screen for TC32 cells (AID 1347089); further: nearly all actives have a fitted effect of over 60% in size
How it was run: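 A viability screen of TC32 cells was run over 48 h, with primary MIPE doses spanning 0.78 nM–46 µM and NPC doses 0.59 nM–46 µM. ATP luminescence (CellTiter-Glo) served as the read-out.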

[15] = qHTS of pediatric cancer cell lines to identify multiple opportunities for drug repurposing: Primary screen for DAOY cells (AID 1347090); further: series mostly up to about 46 µM; nearly all actives have a fitted effect of over 55% in size
How it was run: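 Eight- or eleven-point concentration series, 48 h treatment at 37 degrees C in growth media; readout CellTiter-Glo luminescence. Potency and efficacy were taken from the concentration-response curves.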

Measured: Potency

Sequence of Atrial natriuretic peptide receptor 1 (Homo sapiens) (P16066 whole entry, looked up): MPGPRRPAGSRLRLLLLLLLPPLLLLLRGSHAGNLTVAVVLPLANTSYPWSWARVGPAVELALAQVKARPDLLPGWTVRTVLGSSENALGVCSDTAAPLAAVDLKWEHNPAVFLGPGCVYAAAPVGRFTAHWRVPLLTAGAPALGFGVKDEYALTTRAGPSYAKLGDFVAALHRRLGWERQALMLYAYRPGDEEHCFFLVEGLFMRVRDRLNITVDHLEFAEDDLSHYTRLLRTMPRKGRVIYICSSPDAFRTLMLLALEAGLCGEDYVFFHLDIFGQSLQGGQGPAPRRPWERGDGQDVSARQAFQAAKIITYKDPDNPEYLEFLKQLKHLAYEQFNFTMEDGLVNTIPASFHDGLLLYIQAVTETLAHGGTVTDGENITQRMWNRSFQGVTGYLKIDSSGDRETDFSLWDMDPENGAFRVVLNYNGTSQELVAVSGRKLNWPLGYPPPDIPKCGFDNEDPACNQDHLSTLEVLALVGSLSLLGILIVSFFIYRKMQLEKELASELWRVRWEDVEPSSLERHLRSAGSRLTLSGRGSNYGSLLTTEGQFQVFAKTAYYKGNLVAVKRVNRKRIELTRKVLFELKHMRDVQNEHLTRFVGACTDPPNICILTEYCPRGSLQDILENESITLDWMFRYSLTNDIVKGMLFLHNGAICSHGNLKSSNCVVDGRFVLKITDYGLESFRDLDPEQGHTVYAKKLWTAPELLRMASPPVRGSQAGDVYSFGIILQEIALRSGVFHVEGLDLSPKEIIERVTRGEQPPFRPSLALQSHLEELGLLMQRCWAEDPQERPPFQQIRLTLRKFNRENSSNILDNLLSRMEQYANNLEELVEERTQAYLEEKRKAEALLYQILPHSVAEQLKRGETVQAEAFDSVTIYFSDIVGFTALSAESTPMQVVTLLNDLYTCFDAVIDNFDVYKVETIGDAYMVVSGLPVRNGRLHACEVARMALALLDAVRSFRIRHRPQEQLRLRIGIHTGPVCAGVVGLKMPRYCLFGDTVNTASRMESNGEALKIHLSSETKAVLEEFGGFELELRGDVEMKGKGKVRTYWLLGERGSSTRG
T1 sequence (P78324 whole entry, looked up): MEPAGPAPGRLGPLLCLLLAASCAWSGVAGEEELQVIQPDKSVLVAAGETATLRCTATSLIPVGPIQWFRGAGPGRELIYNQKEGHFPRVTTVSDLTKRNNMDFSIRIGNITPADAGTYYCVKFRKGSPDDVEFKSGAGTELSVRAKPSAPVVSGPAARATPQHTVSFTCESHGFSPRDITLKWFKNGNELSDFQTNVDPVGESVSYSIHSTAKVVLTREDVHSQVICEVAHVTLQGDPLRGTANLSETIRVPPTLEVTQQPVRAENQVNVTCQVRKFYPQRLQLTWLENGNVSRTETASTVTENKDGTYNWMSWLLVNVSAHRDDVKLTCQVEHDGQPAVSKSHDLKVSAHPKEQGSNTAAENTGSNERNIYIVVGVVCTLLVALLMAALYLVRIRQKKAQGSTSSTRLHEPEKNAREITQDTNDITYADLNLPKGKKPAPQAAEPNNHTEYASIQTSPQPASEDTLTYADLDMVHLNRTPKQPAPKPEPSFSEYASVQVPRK
T1 sequence (Q08722 whole entry, looked up): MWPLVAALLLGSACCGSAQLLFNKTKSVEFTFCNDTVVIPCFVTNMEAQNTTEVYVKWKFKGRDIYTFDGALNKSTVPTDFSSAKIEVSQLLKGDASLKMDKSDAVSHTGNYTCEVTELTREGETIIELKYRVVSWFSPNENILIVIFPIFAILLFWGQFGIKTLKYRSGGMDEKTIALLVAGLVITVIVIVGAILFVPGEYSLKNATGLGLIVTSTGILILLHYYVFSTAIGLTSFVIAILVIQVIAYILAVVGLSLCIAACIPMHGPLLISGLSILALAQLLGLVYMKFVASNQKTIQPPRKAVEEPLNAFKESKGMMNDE
Sequence of Atrial natriuretic peptide receptor 2 (Homo sapiens) (P20594 whole entry, looked up): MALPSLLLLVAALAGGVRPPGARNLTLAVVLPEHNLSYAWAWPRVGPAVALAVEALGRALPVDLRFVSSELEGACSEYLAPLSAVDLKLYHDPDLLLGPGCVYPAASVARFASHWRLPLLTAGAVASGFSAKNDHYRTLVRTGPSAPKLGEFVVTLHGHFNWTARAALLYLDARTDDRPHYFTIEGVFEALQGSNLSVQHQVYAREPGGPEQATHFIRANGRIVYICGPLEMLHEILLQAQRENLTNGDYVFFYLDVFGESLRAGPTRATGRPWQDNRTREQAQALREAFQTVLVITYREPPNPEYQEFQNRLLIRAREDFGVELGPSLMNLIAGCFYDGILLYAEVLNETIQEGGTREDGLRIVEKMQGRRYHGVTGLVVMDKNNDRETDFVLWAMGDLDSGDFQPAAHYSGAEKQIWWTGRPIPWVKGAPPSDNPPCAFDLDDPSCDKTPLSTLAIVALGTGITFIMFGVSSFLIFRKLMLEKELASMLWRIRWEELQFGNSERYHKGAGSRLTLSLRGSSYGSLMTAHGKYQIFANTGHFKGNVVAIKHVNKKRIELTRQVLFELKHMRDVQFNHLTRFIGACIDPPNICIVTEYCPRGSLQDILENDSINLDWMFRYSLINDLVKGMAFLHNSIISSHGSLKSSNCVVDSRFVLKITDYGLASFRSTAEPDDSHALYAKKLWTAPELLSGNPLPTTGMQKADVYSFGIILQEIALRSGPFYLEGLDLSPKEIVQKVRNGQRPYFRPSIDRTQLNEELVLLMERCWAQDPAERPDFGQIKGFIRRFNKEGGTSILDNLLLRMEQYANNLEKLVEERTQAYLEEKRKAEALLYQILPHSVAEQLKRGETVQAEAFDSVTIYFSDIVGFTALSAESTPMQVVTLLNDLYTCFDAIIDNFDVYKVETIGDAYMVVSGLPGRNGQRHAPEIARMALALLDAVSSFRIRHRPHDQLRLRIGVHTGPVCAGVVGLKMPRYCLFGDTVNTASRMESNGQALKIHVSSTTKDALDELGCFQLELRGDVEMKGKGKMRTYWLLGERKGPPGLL
Sequence of Parathyroid hormone/parathyroid hormone-related peptide receptor (Homo sapiens) (Q03431 whole entry, looked up): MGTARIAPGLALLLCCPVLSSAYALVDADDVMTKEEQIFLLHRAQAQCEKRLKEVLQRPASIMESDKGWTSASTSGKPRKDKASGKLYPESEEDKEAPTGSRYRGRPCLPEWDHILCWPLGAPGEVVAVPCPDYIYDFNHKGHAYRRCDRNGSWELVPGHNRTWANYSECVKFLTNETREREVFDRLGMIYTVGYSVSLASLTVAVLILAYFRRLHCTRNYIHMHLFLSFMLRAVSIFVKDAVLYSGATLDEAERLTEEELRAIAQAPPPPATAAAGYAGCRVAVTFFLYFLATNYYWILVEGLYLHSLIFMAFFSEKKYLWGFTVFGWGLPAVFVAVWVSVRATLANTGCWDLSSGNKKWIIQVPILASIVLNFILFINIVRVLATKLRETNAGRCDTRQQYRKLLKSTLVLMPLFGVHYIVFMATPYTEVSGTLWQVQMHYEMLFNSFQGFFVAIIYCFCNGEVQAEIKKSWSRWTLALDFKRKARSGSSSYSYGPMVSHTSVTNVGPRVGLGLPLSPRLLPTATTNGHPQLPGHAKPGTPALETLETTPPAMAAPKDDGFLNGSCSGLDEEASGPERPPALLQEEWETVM

CCCCCCCCc1ccc(-c2ccc(C(=O)O)cc2)cc1
inactive: [1] | [2] | [3] | [4] | [5] | [6]

NC[C@@H]1O[C@H](C23CC4CC(CC(C4)C2)C3)Cc2c1ccc(O)c2O
inactive: [1] | [2] | [3] | [4] | [7] | [8] | [6]

c1ccc(-c2ccccn2)nc1
inactive: [1] | [2] | [3] | [4] | [5] | [6]

Cn1c(=O)c2[nH]c(-c3ccccc3)nc2n(C)c1=O
inactive: [1] | [2] | [3] | [4] | [5] | [6]

NCCCCC(=O)O
inactive: [1] | [2] | [4] | [5] | [6]

COc1cccc(OC)c1OCCNCC1COc2ccccc2O1 (stereo not drawn)
inactive: [1] | [2] | [4] | [5] | [7] | [9] | [6]

CC(C)(C=O)Cc1cc(C(C)(C)C)c(O)c(C(C)(C)C)c1
not listed: [10] | [11] | [12] | [13] | [14] | [15]
inactive: all other assays above

NO
inactive: [1] | [2] | [4] | [6]

COc1ccc2c(c1)CCC1C2CC[C@@]2(C)C1CC[C@@H]2NCCCCCCN1C(=O)CCC1=O (stereo partly drawn)
not listed: [10] | [11] | [12] | [13] | [14] | [15]
inactive: all other assays above

Fc1ccc(C(OCCCc2cnc[nH]2)c2ccc(F)cc2)cc1
inactive: [1] | [2] | [3] | [4] | [5] | [7] | [8] | [6]

Oc1cc(O)cc(/C=C/c2ccc(O)c(O)c2)c1
inactive: [5] | [7] | [6]
active: [1] 7.94 µM | [10] 11.7 µM

CC(C(=O)O)c1ccc(C(=O)c2cccs2)cc1 (stereo not drawn)
active: [1] 22.4 µM
inactive: [11] | [12] | [13] | [5] | [14] | [15]

C#C[C@]1(O)CC[C@H]2[C@@H]3CCC4=Cc5oncc5CC4(C)[C@H]3CCC21C (stereo partly drawn)
inactive: [1] | [2] | [5] | [6]

COC(=O)C1=C(C)NC(C)=C(C(=O)OC)C1c1cccc(NC(=O)NCCCN2CCC(c3cccc(OC)c3)CC2)c1
inactive: [1] | [13] | [7] | [8] | [9]

CCCCCCCCCCCCCCCCCC(=O)O
inactive: [1] | [11] | [12] | [13] | [5] | [14] | [15]

O=C(Nc1ccc(C(=O)O)c(O)c1)c1ccccc1
inactive: [1] | [11] | [12] | [13] | [5] | [14] | [15]

CCCCCCCCCCCCCCCC(=O)OC(CC(=O)O)C[N+](C)(C)C (stereo not drawn)
inactive: [1] | [3] | [4] | [5] | [7] | [8] | [6]

O=C(c1ccc(Cl)cc1)N1CCN(c2ccc([N+](=O)[O-])c3ncccc23)CC1
inactive: [1] | [2] | [5] | [7] | [9] | [6]

O=[N+]([O-])c1ccc(CNc2nc(NCc3cccc(C(F)(F)F)c3)nc3nc[nH]c23)cc1
inactive: [1] | [13] | [5] | [7] | [8] | [9]

Cc1c(N)c(=O)n(-c2ccccc2)n1C
inactive: [1] | [13] | [5] | [14] | [15]

CN(CCCOc1ccc(Cc2ccccc2)cc1)CCC(=O)O
inactive: [1] | [13] | [5] | [7] | [8] | [9]

N=C(N)N
inactive: [1] | [13] | [5] | [14] | [15]

NC(=O)C(c1ccccc1)(c1ccccc1)[C@@H]1CCN(CCc2ccc3c(c2)CCO3)C1
inactive: [1] | [11] | [12] | [5] | [14]

C#CC1(O)CC[C@H]2[C@@H]3CCC4=CCCC[C@@H]4[C@H]3CC[C@@]21C (stereo partly drawn)
inactive: [1] | [11] | [12] | [13] | [14]

CC12C(=O)OC(=O)C1(C)C1CCC2O1 (stereo not drawn)
active: [5] 3.98 µM
inactive: [1] | [2] | [7] | [8] | [9] | [6]

NC[C@H]1O[C@@H](n2cnc3c(N)ncnc32)[C@H](O)[C@@H]1O
inactive: [1] | [2] | [5] | [7] | [8] | [9] | [6]

S=C(S)OC1CC2CC1C1CCCC21 (stereo not drawn)
inactive: [1] | [2] | [5] | [7] | [8] | [9] | [6]
